Screening results as filed in PubChem.
EBV LMP1 NFkB: inhibitors of Epstein-Barr LMP1-induced NF-kappaB reporter. LMP1-induced NF-kappaB luciferase reporter cells, luminescence. actives 0.69% (n = 350,000). inhibition, % at 12.5 µM; in the data active = inhibition above about 41%; inconclusive = no clear call, values can overlap the other calls;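 also: 0% = neutral control wells and 100% = reference inhibitor control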
HIF-2a inh: HIF-2a inhibition | 786-0 RCC cells HIF-2a reporter, luciferase luminescence, overnight | inhibition, % at 18.8 µM | AID 624352 | actives 0.72% (n = 360,000);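 active = inhibition of the luminescence signal of 40% or more relative to plate controls, in a single-dose primary screen at 18.75 µM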
TRPM1 prom inh: inhibitors of MITF-driven TRPM1 promoter in melanoma cells. inhibition, % at 12.5 µM. actives 0.83% (n = 330,000). AID 488899. SK-MEL-5 TRPM1 promoter luciferase, 24 h;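 active = mean inhibition across replicates of 60% or more, whatever share of single replicates reaches that level; inconclusive = some that reach 60%, reason not given; inactive = mean inhibition across replicates below 60%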
KKLEB tox: reduces viability of KKLEB cystic fibrosis airway cells | KKLEB CF airway cells viability, ATPlite luminescence, overnight; active compounds read low; cells stimulated with P. aeruginosa culture filtrate | activity change (cytotoxicity), % at 5 µM | actives 0.36% (n = 360,000) | AID 602141;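 active = corrected activity change at or below -50% at 5 µM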
Peg3 prom inh: inhibitors of Peg3 promoter | HeLa PEG-Prom luciferase reporter, luminescence, overnight | inhibition, % at 20 µM | actives 1.7% (n = 360,000) | AID 588405;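 active = inhibition of at least 50% at 20 µM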
CF NFkB inh: blocks PAF-induced NF-kB reporter in cystic fibrosis cells; inhibition, % at 5 µM; actives 0.86% (n = 360,000); KKLEB NF-kB-GFP reporter, GFP fluorescence overnight;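 active = at least 50% inhibition at 5 µM, scaled per plate between neutral and stimulator controls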;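 also: PAF is a Pseudomonas aeruginosa culture filtrate used as stimulus; plate controls were PAF-stimulated DMSO wells for no effect and unstimulated DMSO wells for full effect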
Active calls of the source: *; ? = inconclusive; nt = not tested or not shown. Only some compounds are listed: those with a hit (about 3% of all), similar ones and a draw of the others.

SMILES | EBV LMP1 NFkB | HIF-2a inh | TRPM1 prom inh | KKLEB tox | Peg3 prom inh | CF NFkB inh
CCN(CC)CCn1c(=N)n(CC(O)COc2cccc(C)c2)c2ccccc21 (stereo not drawn) | -15 | 18 | 4 | -18 | 58* | -2
O=[N+]([O-])c1c(NCCO)cc(N2CCCCCC2)c2nonc12 | -1 | 24 | -5 | -3 | 16 | -9
Cn1ccsc1=NC(=O)c1ccc(Cl)c([N+](=O)[O-])c1 | -30 | -113 | -59 | 4 | -147 | -3
C#CCOCC1CNC(=S)O1 (stereo not drawn) | -6 | 19 | nt | 10 | 9 | 4
CCCN(CC1CC1)c1cc2c(c3c1ccn3C)C1CCC2O1 (stereo not drawn) | nt | 6 | nt | 2 | 3 | -28
CC(CNCCCn1cnc2c(OCc3ccccc3)ncnc21)c1ccccc1 (stereo not drawn) | -1 | -17 | 55 | -8 | -3 | 4
COCCNc1nc(NCc2cc(-c3ccc(OC)cc3)no2)c2sccc2n1 | nt | -22 | nt | -14 | 14 | 12
c1ccc(-c2cccc(-c3ccccn3)n2)nc1 | 53* | -19 | 52 | -10 | 14 | 23
CC[C@@H](NC(=O)[C@H](Cc1ccccc1)NC(=O)CC[C@H]1O[C@@H](n2ccc(=O)[nH]c2=O)[C@H](O)[C@@H]1O)c1ccccc1 | nt | 4 | nt | -4 | 1 | -18
c1ccc2c(C[C@@H]3CNCCN3CC3CCCCC3)cccc2c1 | -3 | 8 | -7 | -3 | 94* | 11
CC1CCN(C(=O)CCN2C(=O)/C(=C/c3cccs3)SC2=S)CC1 | 5 | 23 | 12 | -9 | 94* | 15
Cc1ccc(-c2nc3cnccn3c2Nc2c(C)cccc2C)o1 | 2 | 6 | -1 | -7 | 102* | 10
OC(CNC1CCCCC1)CON=C1CCSc2c(Cl)cccc21 (stereo not drawn) | -23 | -14 | nt | -22 | 96* | 32
Cc1cccc(N2C(=O)C(Oc3ccc(Cl)cc3Cl)C2C=O)c1C (stereo not drawn) | 15 | -44 | 13 | -45 | 69* | 22
CC(=O)C1(O)C(C)CC2C3CC=C4CC(O)CCC4(C)C3CCC21C (stereo not drawn) | -4 | 10 | -9 | 4 | 13 | -8
CCn1cc(CNCc2cn(C)nc2-c2ccc(C3CCCCC3)cc2)cn1 | -3 | 2 | 4 | 8 | 68* | -5
CCOC(=O)C1=C(COC(=O)c2cc([N+](=O)[O-])ccc2Cl)NC(=O)NC1C (stereo not drawn) | -3 | 4 | nt | 6 | -13 | 4
Cc1ccccc1-c1n[nH]nc1C1=CC(=O)C[C@H](c2ccc(F)cc2)C1 | 12 | 6 | nt | -12 | 25 | 44
COc1cc(/C=C/C(=O)OCC(=O)Nc2ccc3[nH]c(=O)[nH]c3c2)ccc1OC(F)F | -19 | 4 | nt | 2 | 2 | 5
Cc1ccc2c(c1)sc(-c1ccc(N(C)C)cc1)[n+]2C | 22 | -85 | 62* | -16 | -99 | 14
COc1ccc(NC(=O)c2sc3ncnc(N4CCN(c5ccccn5)CC4)c3c2C)cc1Cl | 44* | -39 | -7 | -11 | 21 | -20
CCN(CC)C(=O)C1=C(C)N(Cc2ccccc2)C(=O)C(CC(=O)NC2CC2)C1 (stereo not drawn) | -10 | 4 | nt | -2 | -7 | 14
CC(=O)OCC1OC(Nc2cccc(C)c2)C(OC(C)=O)C(OC(C)=O)C1OC(C)=O (stereo not drawn) | 53* | 8 | 13 | 4 | 10 | 20
Cn1cc(-c2ccc3c(c2)OCO3)c2ccccc21 | nt | -164 | nt | -4 | -214 | 10
COc1ccccc1-c1cc2nc(C)c(CCC(=O)NCc3ccc(F)cc3)c(C)n2n1 | 7 | 35 | -5 | 9 | 8 | 9
O=[N+]([O-])c1ccc(-c2cnc(SC(c3ccccc3)c3ccccc3)[nH]2)cc1 | 8 | 9 | 0 | 2 | 53* | -24
CSCCC(C(=O)NCc1ccccc1)n1c(-c2ccc3c(c2)CCO3)nc2ccccc21 (stereo not drawn) | nt | -35 | nt | nt | nt | nt
CCOC(=O)c1c2c(n(Cc3ccccc3)c1C)C(=O)C(=O)c1ccccc1-2 | 14 | 89* | nt | -75* | 93* | 61*
